TDP1 inh: blocks human tyrosyl-DNA phosphodiesterase 1 | Q9NUW8 | recombinant TDP1, AlphaScreen DNA substrate cleavage | Potency, µM (highest dose often 130 µM), inactives show at the top dose activity change, negative = inhibition, actives largely listed as inhibitors | hit rate 0.28% among 350,000 | AID 485290; note: % is set by controls: 0 for no effect and ±100 for the full control effect; nearly all actives have a fitted effect of over 40% in size
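Recombinant human Tdp1 (E. coli-expressed, 1 nM final) preincubated with compounds 15 min at room temperature, then 5'-biotin/3'-phosphotyrosine-FITC DNA substrate (15 nM final) added for 5 min. AlphaScreen beads (10 ug/ml final) added 10 min; cleavage lowers signal.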
FEN1 inh-1: blocks human flap endonuclease 1; P39748; Recombinant FEN1 flap cleavage, fluorescence, 15 min; Potency, µM (top dose mostly 114 µM), inactives show at the highest dose activity change, negative = inhibition, most hits filed as inhibitors; hit rate 0.35% among 390,000; AID 588795; note: % is set by controls: 0 for no effect and ±100 for the full control effect; nearly all actives have a fitted effect of over 65% in size
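Potency values derive from four-parameter Hill fits of normalized qHTS data. The reaction used 10 nM FEN1 preincubated 15 min at room temperature with compound, then 50 nM DNA substrate, read at 0 and 15 min.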
APEX1 inh: blocks human APE1 abasic DNA cleavage. Potency, µM (series often up to 65.8 µM), for inactives: at the highest dose activity change, negative = inhibition, hits mostly inhibitors. recombinant APE1, TAMRA/BHQ-2 abasic DNA cleavage fluorescence. P27695. hit rate 0.35% among 350,000. AID 2517;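 note: plate controls were vehicle for no effect and reference inhibitor for full effect; nearly all actives have a fitted effect of over 55% in size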
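0.75 nM APE1 + cpd, 15 min RT; start w/ 50 nM TAMRA/BHQ-2 THF-abasic dsDNA; kinetic fluor 525/598 nm ×3 reads @60 s; Δ(read3−read1); normalized to DMSO and NSC13755 control wells.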
BLM inh: blocks DNA unwinding by human BLM helicase; P54132; recombinant BLM DNA unwinding, fluorescence dequenching; Potency, µM (doses to about 56.1 µM), for inactives: top-dose activity change, negative = inhibition, actives largely listed as inhibitors; hit rate 0.2% among 350,000; AID 2528;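 note: plate controls were vehicle for no effect and no enzyme for full effect; nearly all actives have a fitted effect of over 35% in size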
Target sequence (P54132 whole entry, looked up): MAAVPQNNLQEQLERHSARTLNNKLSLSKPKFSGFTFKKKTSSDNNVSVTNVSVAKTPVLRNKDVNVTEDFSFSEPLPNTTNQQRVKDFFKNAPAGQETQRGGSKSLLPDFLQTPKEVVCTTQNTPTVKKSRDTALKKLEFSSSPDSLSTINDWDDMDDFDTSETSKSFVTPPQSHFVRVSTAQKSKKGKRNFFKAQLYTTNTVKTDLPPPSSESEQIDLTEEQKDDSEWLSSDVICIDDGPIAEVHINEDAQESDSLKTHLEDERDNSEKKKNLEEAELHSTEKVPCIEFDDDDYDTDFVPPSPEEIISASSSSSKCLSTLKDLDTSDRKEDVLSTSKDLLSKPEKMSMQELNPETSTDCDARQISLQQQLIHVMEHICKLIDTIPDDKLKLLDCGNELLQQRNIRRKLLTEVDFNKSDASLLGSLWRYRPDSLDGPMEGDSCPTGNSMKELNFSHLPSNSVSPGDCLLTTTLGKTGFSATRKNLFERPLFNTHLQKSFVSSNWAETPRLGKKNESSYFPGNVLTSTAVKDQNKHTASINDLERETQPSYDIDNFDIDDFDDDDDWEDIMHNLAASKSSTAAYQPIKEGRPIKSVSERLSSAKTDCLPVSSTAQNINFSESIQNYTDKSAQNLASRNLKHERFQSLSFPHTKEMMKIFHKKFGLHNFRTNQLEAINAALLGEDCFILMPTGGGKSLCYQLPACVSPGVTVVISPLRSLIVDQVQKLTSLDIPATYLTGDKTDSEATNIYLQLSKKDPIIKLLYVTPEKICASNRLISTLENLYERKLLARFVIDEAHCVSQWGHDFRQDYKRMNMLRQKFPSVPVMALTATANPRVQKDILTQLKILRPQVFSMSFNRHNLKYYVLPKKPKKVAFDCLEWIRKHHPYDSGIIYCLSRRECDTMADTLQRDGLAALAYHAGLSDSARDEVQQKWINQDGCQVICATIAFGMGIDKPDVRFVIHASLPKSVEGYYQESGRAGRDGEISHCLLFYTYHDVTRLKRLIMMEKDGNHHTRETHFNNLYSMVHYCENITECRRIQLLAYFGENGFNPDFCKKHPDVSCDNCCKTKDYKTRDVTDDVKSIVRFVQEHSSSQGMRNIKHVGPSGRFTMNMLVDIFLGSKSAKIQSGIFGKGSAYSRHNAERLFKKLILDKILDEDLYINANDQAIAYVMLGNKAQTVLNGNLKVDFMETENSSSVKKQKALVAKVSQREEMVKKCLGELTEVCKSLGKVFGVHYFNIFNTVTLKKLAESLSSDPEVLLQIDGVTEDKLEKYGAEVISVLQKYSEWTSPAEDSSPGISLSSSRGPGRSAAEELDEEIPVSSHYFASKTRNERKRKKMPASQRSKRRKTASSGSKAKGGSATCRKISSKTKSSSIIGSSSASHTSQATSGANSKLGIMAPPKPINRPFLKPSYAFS
RECQ1 inh: blocks DNA unwinding by human RECQ1; Potency, µM (highest dose often 57.3 µM), for inactives: top-dose activity, negative = inhibition, hits mostly inhibitors; hit rate 0.54% among 240,000; AID 2549; RECQ1 DNA unwinding, red fluorescence kinetic read; P46063;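 note: plate controls were vehicle for no effect and no enzyme for full effect; nearly all actives have a fitted effect of over 30% in size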
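50 nM RECQ1T1 preincubated 15 min with compound in Tris pH 8.0 buffer with MgCl2, DTT, Tween-20 and 2.5 ug/ml poly(dI-dC); started with 200 nM TAMRA/BHQ-2 forked duplex and 2 mM ATP. Unwinding read as fluorescence (525/598 nm), two reads 2 h apart.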
FEN1 inh-2: FEN1 inhibition, cherry-pick retest. Potency, µM, most hits filed as inhibitors. shares compounds with FEN1 inh-1. FEN1 flap cleavage, TAMRA/BHQ2 fluorogenic DNA substrate. AID 720498. hit rate 79% among 880; note: nearly all actives have a fitted effect of over 60% in size
* hit, by the source's call; [ ] = dose if it differs, or a comment. Rows were chosen to be rich in hits. Some 0.92% of all compounds tested hit in one or more screens of this group. Calls come from the whole dose curve; as a rule, active = well fitted curve in the direction sought with a large enough effect; inconclusive = small, poorly fitted or top-dose-only effect, or another doubt; inactive = no such curve, though single readings can be large; an effect the other way counts as inactive or inconclusive. Potency is the fitted concentration of half-maximal effect.

How did O=C(O)COc1ccccc1C=NNc1ccc([N+](=O)[O-])cc1S(=O)(=O)Nc1ccc(Cl)cc1 do in these assays?
TDP1 inh: 0%; FEN1 inh-1: -15%; APEX1 inh: -4%; FEN1 inh-2: 76*

How did CC(=O)Nc1sc2c(c1-c1nc3ccccc3s1)CCN(C)C2 do in these assays?
FEN1 inh-2: 5.4*

What do the screens show for `CC1=C(C)C(=O)C(C(CCCCCC(=O)O)c2ccccc2)=C(C)C1=O` (configuration not stated)?
BLM inh: 0%

What do the screens show for `CN(C)CCNC(=O)c1cccc2nc3cccc(F)c3nc12`?
FEN1 inh-1: 14µM*; FEN1 inh-2: 19*

How did CN(C)CCNc1ncnc2ccc(-c3ccc4c(c3)OCO4)cc12 do in these assays?
FEN1 inh-2: 30*

How did COc1ccc(CN2CC[C@H]3C=CC[C@@H](C(=O)N4CCN(c5ccccc5)CC4)[C@H]3C2=O)cc1OC do in these assays?
FEN1 inh-1: -14%

What do the screens show for `COc1ccc(S(=O)(=O)N2CCN(C(=O)c3cc4c(s3)CCC4)CC2)cc1`?
FEN1 inh-1: 45µM*; APEX1 inh: 2.7µM*; FEN1 inh-2: 76*

How did Cc1ccc(/C=C2\SC(=S)N(CC3CCCO3)C2=O)o1 (configuration not stated) do in these assays?
TDP1 inh: 11%; FEN1 inh-1: -20%; APEX1 inh: -10%; BLM inh: -12%; RECQ1 inh: inconclusive

What do the screens show for `Cn1nc(-c2ccc(OCC(=O)Nc3ccc(Cl)cc3)cc2)c2ccccc2c1=O`?
FEN1 inh-1: inconclusive; BLM inh: -11%; FEN1 inh-2: 34*

How did O=c1c2ccccc2c(/C=N/NS(=O)(=O)c2ccccc2)c(O)n1-c1ccccn1 do in these assays?
TDP1 inh: 3%; FEN1 inh-1: -4%; APEX1 inh: -10%; BLM inh: -3%; RECQ1 inh: -4%; FEN1 inh-2: inconclusive

Results for O=C(COC(=O)c1ccc([N+](=O)[O-])o1)Nc1cccc(S(=O)(=O)N2CCOCC2)c1 ?
TDP1 inh: 6%; FEN1 inh-1: 28µM*; APEX1 inh: 11%; BLM inh: -4%; RECQ1 inh: -3%; FEN1 inh-2: 19*

What do the screens show for `CCOC(=O)c1c(C)n(S(=O)(=O)c2ccc(C)cc2)c2ccc(NS(=O)(=O)c3ccc(C)cc3)cc12`?
FEN1 inh-1: -22%; BLM inh: -11%

What do the screens show for `CCc1ccccc1N(C)C`?
FEN1 inh-1: 8%

Results for COc1cccc(-c2nc(SCC(=O)Nc3nc(-c4ccccc4)c(C)s3)[nH]c(=O)c2C#N)c1 ?
TDP1 inh: 4%; FEN1 inh-1: 0%; APEX1 inh: 18%; BLM inh: -6%; RECQ1 inh: 17%

What do the screens show for `COc1ccc(CCNC(=O)Cn2nc(C)c3c(C)n(-c4ccc(C)cc4)nc3c2=O)c(OC)c1`?
FEN1 inh-1: inconclusive; APEX1 inh: -24%; BLM inh: inconclusive; FEN1 inh-2: 48*

Results for O=Cc1cccn1-c1cccc([N+](=O)[O-])c1 ?
TDP1 inh: 9%; FEN1 inh-1: -5%; APEX1 inh: 4%; BLM inh: 4%; RECQ1 inh: 0%

What do the screens show for `N#Cc1nc(Nc2ccc(F)cc2)nc(NC2CCCC2)n1`?
TDP1 inh: 0%

How did CC(=O)Nc1ccccc1NS(=O)(=O)c1ccccc1NO do in these assays?
TDP1 inh: 0%; FEN1 inh-1: -2%

Results for c1ccc(C2CN3CCSC3=N2)cc1 (configuration not stated) ?
TDP1 inh: 8%; FEN1 inh-1: -12%; APEX1 inh: -3%; BLM inh: -2%; RECQ1 inh: -6%

What do the screens show for `COc1cc(OC)cc(-c2nc3nc(C)c(CCC(=O)Nc4cc(C)cc(C)c4)c(C)n3n2)c1`?
TDP1 inh: 6%; FEN1 inh-1: 5%; BLM inh: -2%

How did O=C(O)CCNc1cc(N2CCN(C(=O)c3ccco3)CC2)c2noc3c2c1C(=O)c1ccccc1-3 do in these assays?
TDP1 inh: 0%; FEN1 inh-1: 32µM*; APEX1 inh: -34%; BLM inh: -16%; FEN1 inh-2: 30*

How did COc1ccc(OC)c(NC(=O)N(C)CCc2c(C)nn(C)c2C)c1 do in these assays?
TDP1 inh: 6%; FEN1 inh-1: 1%; BLM inh: 0%

How did COc1cc(F)c(S(=O)(=O)N2CCCN(S(=O)(=O)c3ccc4c(c3)OCCO4)CC2)c(F)c1 do in these assays?
TDP1 inh: 0%

What do the screens show for `CCN(CC)CCCNc1nc2cc(OC)c(OC)cc2c2nc(-c3ccccc3)nn12`?
TDP1 inh: 2%; FEN1 inh-1: 13µM*; APEX1 inh: inconclusive; BLM inh: 16%; RECQ1 inh: inconclusive; FEN1 inh-2: 6.7*

Results for O=C(Nc1ccccc1-c1ccccc1)c1ccccc1 ?
FEN1 inh-1: -13%; APEX1 inh: -3%; BLM inh: 1%

Results for CCc1cccc(C)c1NC(=O)c1cc(S(=O)(=O)NCc2ccccc2Cl)ccc1F ?
TDP1 inh: 3%; FEN1 inh-1: -16%; BLM inh: -3%

How did Cc1ccc(-c2nc(C(=O)NCCCN(C)C)cc3c2[nH]c2ccccc23)cc1 do in these assays?
FEN1 inh-1: inconclusive; APEX1 inh: -8%; BLM inh: 169%; FEN1 inh-2: 38*

What do the screens show for `CN(C)CCNc1ccc(CO)c2oc3ccc(O)cc3c(=O)c12`?
FEN1 inh-1: 35µM*; FEN1 inh-2: 30*

What do the screens show for `Cc1ccc(-c2nn(C)c(=O)c3ccccc23)cc1S(=O)(=O)NCCN1CCOCC1`?
TDP1 inh: 8%; FEN1 inh-1: 12%; APEX1 inh: 1%; BLM inh: 2%; RECQ1 inh: -5%

Results for COc1ccc2[nH]c3c(=O)n(CCCCC(=O)NCCN4CCCC4)c(=S)[nH]c3c2c1 ?
TDP1 inh: -1%; FEN1 inh-1: inconclusive; APEX1 inh: 1%; BLM inh: -27%; RECQ1 inh: -19%; FEN1 inh-2: inconclusive

Source: PubChem (National Center for Advancing Translational Sciences (NCATS))
